This is an account of results in PubChem BioAssay (NCI).

Some test systems named below: SK-MEL-2 melanoma; EKVX NSCLC; SN12C renal; UO-31 renal; TK-10 renal; A498 renal; CCRF-CEM leukemia; MOLT-4 leukemia; SR leukemia; RPMI-8226 leukemia; OVCAR-8 ovarian; OVCAR-5 ovarian; OVCAR-4 ovarian; SK-OV-3 ovarian; IGROV1 ovarian; OVCAR-3 ovarian; HS 578T breast; NCI/ADR-RES ovarian.
What all share (assay): NCI-60 one-dose screen, 48 h (100 = growth as untreated, 0 = no growth, -100 = all killed)
Holding throughout (conditions): 10 µM unless noted

Compounds without any hit were thinned out: in the full panel of roughly 83,000, 20% have a hit.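 Each cell line was grown in a 96-well plate and treated with one concentration of compound for 48 hours. Values below 10 were considered active.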 Unmarked numbers belong to inactive results. Active and inactive are the calls of the source.

As to `COc1ccc2c(c1)OC(N(C(C)=O)C(C)=O)=C(C#N)C2c1ccc(F)cc1` (stereo not drawn), the growth in the experiment with SK-MEL-2 melanoma is 25.1%; with EKVX NSCLC, 47.9%; with SN12C renal it was 51.5%; with UO-31 renal, 45.8%; in the experiment with TK-10 renal, 71.2%; in the experiment with A498 renal, 12.8%. The growth in the experiment on CCRF-CEM leukemia was 10.9%; in the experiment on MOLT-4 leukemia, 28.7%; with SR leukemia it was 12.4%; in the experiment with RPMI-8226 leukemia it was 3.13% (active); with OVCAR-8 ovarian it was 38.5%; in the experiment with OVCAR-5 ovarian, 65.2%. Moreover, the growth with OVCAR-4 ovarian is 81.9%; in the experiment with SK-OV-3 ovarian, 23.9%; in the experiment on IGROV1 ovarian it was 56.1%; in the experiment on OVCAR-3 ovarian, 11.9%; in the experiment on HS 578T breast, 23.6%; in the experiment with NCI/ADR-RES ovarian, 30.6%.

Take `Cc1ccc2[nH]c3nc4cccnc4c(C)c3c2c1`: the growth is 119% with SK-MEL-2 melanoma; 9.94% (active) in the experiment with EKVX NSCLC; 88.4% in the experiment with SN12C renal; 62.8% in the experiment on UO-31 renal; 38.7% with TK-10 renal; 92.7% in the experiment with A498 renal. The growth in the experiment on CCRF-CEM leukemia is 85.9%; in the experiment with MOLT-4 leukemia it was 81.9%; in the experiment with SR leukemia, 2.59% (active); in the experiment on RPMI-8226 leukemia, 69.6%; in the experiment on OVCAR-8 ovarian it was 88.3%; in the experiment with OVCAR-5 ovarian, 59.6%. For the same compound, the growth was 87.1% in the experiment with OVCAR-4 ovarian; 88% with SK-OV-3 ovarian; 85.8% in the experiment with IGROV1 ovarian; 99.8% in the experiment on OVCAR-3 ovarian; 93.2% in the experiment with HS 578T breast; 83.2% with NCI/ADR-RES ovarian.

`COc1ccc(Cn2cc(COc3ccc4c5ccnc(C)c5n(CCCc5ccccc5)c4c3)nn2)cc1`: the growth is 64.4% in the experiment on SK-MEL-2 melanoma; 101% in the experiment with EKVX NSCLC; 69.1% in the experiment on SN12C renal; 70.5% with UO-31 renal; 103% in the experiment with TK-10 renal; 88.8% with A498 renal. In addition, the growth is 19.7% with CCRF-CEM leukemia; 38.4% in the experiment on MOLT-4 leukemia; -29% (active) with SR leukemia; -3.72% (active) with RPMI-8226 leukemia; 61.9% in the experiment with OVCAR-8 ovarian; 111% in the experiment on OVCAR-5 ovarian. Further, the growth with OVCAR-4 ovarian was 70.2%; with SK-OV-3 ovarian, 95.3%; in the experiment on IGROV1 ovarian, 75.3%; in the experiment on OVCAR-3 ovarian, 76%; with HS 578T breast, 77.8%; with NCI/ADR-RES ovarian, 67%.

For `COc1ccc(Cl)cc1NC(=O)c1cc2c([nH]1)-c1nc(NC(=O)C(C)(C)C)sc1CC2`, the growth in the experiment with SK-MEL-2 melanoma was 83%; in the experiment on EKVX NSCLC, 50.4%; in the experiment on SN12C renal it was 38.6%; in the experiment with UO-31 renal it was 58.8%; in the experiment on TK-10 renal, 66.6%; with A498 renal, 79.2%. For the same compound, the growth in the experiment with CCRF-CEM leukemia was 52%; with MOLT-4 leukemia it was 58.6%; in the experiment on SR leukemia it was 28.2%; in the experiment with RPMI-8226 leukemia, 83.8%; with OVCAR-8 ovarian it was 26.8%; with OVCAR-5 ovarian, 108%. Besides, the growth is 57% with OVCAR-4 ovarian; 82.1% with SK-OV-3 ovarian; 65.3% with IGROV1 ovarian; 32.8% in the experiment with OVCAR-3 ovarian; 44% in the experiment on HS 578T breast; 40.9% in the experiment on NCI/ADR-RES ovarian.

For the compound `Cc1cccc(CC(=O)c2ccccc2)n1`, the growth with SK-MEL-2 melanoma is 96.7%; in the experiment on EKVX NSCLC it was 79.2%; in the experiment with SN12C renal, 94.5%; with UO-31 renal, 81.5%; with TK-10 renal it was 95.6%; with A498 renal it was 74.3%. In addition, the growth was 71.8% with CCRF-CEM leukemia; 90.5% in the experiment with MOLT-4 leukemia; 94.4% with SR leukemia; 89.4% in the experiment on RPMI-8226 leukemia; 91.8% with OVCAR-8 ovarian; 83.8% in the experiment with OVCAR-5 ovarian. Moreover, the growth is 90% in the experiment on OVCAR-4 ovarian; 92.2% in the experiment on SK-OV-3 ovarian; 97% with IGROV1 ovarian; 105% in the experiment on OVCAR-3 ovarian; 91% in the experiment with HS 578T breast; 75.7% with NCI/ADR-RES ovarian.

For the compound `O=C(CSc1nnc(-c2ccc(Cl)cc2)o1)Nc1ccc(C(=O)/C=C/c2ccccc2)cc1`, the growth was 92.9% in the experiment with SK-MEL-2 melanoma; 98% with EKVX NSCLC; 95.5% in the experiment on SN12C renal; 80.1% with UO-31 renal; 93.7% with TK-10 renal; 95.7% in the experiment with A498 renal. The growth in the experiment on CCRF-CEM leukemia is 86.1%; in the experiment with MOLT-4 leukemia, 93.1%; in the experiment on SR leukemia, 60.4%; in the experiment on RPMI-8226 leukemia, 68.7%; with OVCAR-8 ovarian, 97.3%; in the experiment with OVCAR-5 ovarian, 106%. Moreover, the growth was 101% with OVCAR-4 ovarian; 117% in the experiment with SK-OV-3 ovarian; 108% with OVCAR-3 ovarian; 101% in the experiment with HS 578T breast; 88.1% with NCI/ADR-RES ovarian.

For `CC(=O)Cc1cccnc1`, the growth was 116% in the experiment with SK-MEL-2 melanoma; 105% with EKVX NSCLC; 98.9% in the experiment with SN12C renal; 89.8% in the experiment on UO-31 renal; 95.5% with TK-10 renal; 85.4% with A498 renal. Also, the growth was 88.5% in the experiment on CCRF-CEM leukemia; 93.7% in the experiment with MOLT-4 leukemia; 93% in the experiment with RPMI-8226 leukemia; 97% with OVCAR-8 ovarian; 109% in the experiment with OVCAR-5 ovarian; 108% in the experiment with OVCAR-4 ovarian. Also, the growth in the experiment on SK-OV-3 ovarian was 114%; in the experiment on IGROV1 ovarian, 100%; in the experiment on OVCAR-3 ovarian it was 116%; with HS 578T breast it was 95.2%; with NCI/ADR-RES ovarian, 104%.

Regarding `O=C(/C=C/c1ccccc1)Oc1ccc(/C=C/c2cc(OC(=O)/C=C/c3ccccc3)cc(OC(=O)/C=C/c3ccccc3)c2)cc1`, the growth is 105% in the experiment on SK-MEL-2 melanoma; 99.1% in the experiment with EKVX NSCLC; 106% in the experiment with SN12C renal; 82.9% in the experiment with UO-31 renal; 87% with TK-10 renal; 91.3% in the experiment with A498 renal. Moreover, the growth with CCRF-CEM leukemia was 91.1%; in the experiment with MOLT-4 leukemia it was 86.8%; in the experiment with SR leukemia, 92%; with RPMI-8226 leukemia, 99.8%; in the experiment with OVCAR-8 ovarian it was 84.7%; in the experiment with OVCAR-5 ovarian, 96.6%. Also, the growth was 100% with OVCAR-4 ovarian; 86.5% with SK-OV-3 ovarian; 107% in the experiment on OVCAR-3 ovarian; 95.9% in the experiment on HS 578T breast; 103% in the experiment on NCI/ADR-RES ovarian.

Turning to `C=CC(C)(O)CCC1C(=C)CCC2C(C)(C)CCCC12C` (stereo not drawn), the growth in the experiment on SK-MEL-2 melanoma is 92.2%; in the experiment on EKVX NSCLC, 96.7%; in the experiment with SN12C renal, 108%; in the experiment with UO-31 renal, 90.3%; in the experiment on TK-10 renal, 83.3%; with A498 renal, 106%. In addition, the growth with CCRF-CEM leukemia was 124%; in the experiment on MOLT-4 leukemia, 89.9%; in the experiment with RPMI-8226 leukemia, 102%; with OVCAR-8 ovarian, 114%; with OVCAR-5 ovarian, 106%; in the experiment on OVCAR-4 ovarian, 114%. For the same compound, the growth in the experiment with SK-OV-3 ovarian was 94.1%; in the experiment on IGROV1 ovarian, 108%; in the experiment on OVCAR-3 ovarian, 105%; in the experiment with HS 578T breast, 113%; in the experiment on NCI/ADR-RES ovarian it was 101%.
